Screening data deposited in PubChem BioAssay by National Center for Advancing Translational Sciences (NCATS).
VDR inhibitor = Inhibitors of the vitamin D receptor (VDR): qHTS; Vitamin D3 receptor (Homo sapiens), P11473; VDR-SRC2-3 peptide fluorescence polarization, 2 h; Potency, µM, for inactives: max response, negative = inhibition, most hits filed as inhibitors; actives 0.93% (n = 400,000); note: potency is the fitted concentration of half-maximal effect; % is set by controls: 0 for no effect and ±100 for the full control effect
Target sequence (P11473 whole entry, looked up): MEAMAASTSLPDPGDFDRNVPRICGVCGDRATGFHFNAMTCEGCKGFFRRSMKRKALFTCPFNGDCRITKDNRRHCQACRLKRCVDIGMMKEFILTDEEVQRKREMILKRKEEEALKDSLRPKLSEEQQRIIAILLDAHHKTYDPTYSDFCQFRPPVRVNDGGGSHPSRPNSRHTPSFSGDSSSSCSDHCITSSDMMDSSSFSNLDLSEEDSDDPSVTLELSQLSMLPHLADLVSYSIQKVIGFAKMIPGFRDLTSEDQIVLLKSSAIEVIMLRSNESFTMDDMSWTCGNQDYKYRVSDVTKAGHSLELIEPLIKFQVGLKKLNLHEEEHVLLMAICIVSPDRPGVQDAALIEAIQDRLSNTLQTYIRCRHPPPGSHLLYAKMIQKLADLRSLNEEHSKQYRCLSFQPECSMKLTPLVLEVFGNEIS
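Two reagent solutions held at 4 deg C in the dark were dispensed, compounds pinned at 23 nl, and the mixture incubated 2 h at room temperature. Read-out: fluorescence polarization of VDR–SRC2-3 peptide binding.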
FEN1 inh-1 = qHTS Assay for the Inhibitors of Human Flap endonuclease 1 (FEN1). P39748. actives 0.35% (n = 390,000). Recombinant FEN1 flap cleavage, fluorescence, 15 min. Potency, µM (series often up to 114 µM), for inactives: at the highest dose activity change, negative = inhibition, usual class: inhibitors. AID 588795, 2011; note: potency is the fitted concentration of half-maximal effect; % is set by controls: 0 for no effect and ±100 for the full control effect; nearly all actives have a fitted effect of over 65% in size
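With each library titrated from low to high concentration, compounds met 10 nM FEN1 for 15 min at room temperature before 50 nM substrate was added; readings at 0 and 15 min fed four-parameter Hill curve fits.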
PLK1 PBD inh = qHTS for Inhibitors of PLK1-PDB (polo-like kinase 1 - polo-box domain): Primary Screen; Serine/threonine-protein kinase PLK1 (Homo sapiens), P53350; Plk1 PBD binding of FITC phosphopeptide, fluorescence polarization; Potency, µM, for inactives: max response, negative = inhibition, actives largely listed as inhibitors; actives 2.8% (n = 360,000); AID 720504, 2013; note: potency is the fitted concentration of half-maximal effect; series mostly up to about 57 µM; % is set by controls: 0 for no effect and ±100 for the full control effect; nearly all actives have a fitted effect of over 65% in size
TCR act = Activators of T cell receptors: qHTS campaign; Potency, µM (doses to about 9.22 µM), inactives show at the highest dose activation of IL-2 secretion, usual class: activators; primary human leukocytes, anti-CD3, IL-2 HTRF, 48 h; AID 504894, 2011; 330,000 tested, under 10 active; note: % of control where 0% means no effect
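Primary human leukocytes were stimulated with a-CD3 beads plus compounds for 48 hr without co-stimulation; secreted IL-2 was quantified by HTRF using a-IL-2-K (europium cryptate) and a-IL-2-d2, excited at 320nm with acceptor emission read at 665nm.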
WRN helicase inh-1 = qHTS for Inhibitors of WRN Helicase | Potency, µM (titrated, usually from 114 µM), for inactives: at the top dose activity change, negative = inhibition, actives largely listed as inhibitors | Bifunctional 3'-5' exonuclease/ATP-dependent helicase WRN (Homo sapiens), Q14191 | actives 0.46% (n = 360,000) | WRN helicase unwinding, fluorescent forked duplex, kinetic; note: potency is the fitted concentration of half-maximal effect; % is set by controls: 0 for no effect and ±100 for the full control effect; nearly all actives have a fitted effect of over 55% in size
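WRN at 20 nM final was preincubated with compound for 15 min at room temperature; reaction started with 100 nM forked duplex oligonucleotide carrying fluorophore and quencher plus 2 mM ATP (final). Unwinding followed kinetically by red fluorescence (ex 525/em 598 nm).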
PI5P4K alpha inh = qHTS for Inhibitors of phosphatidylinositol 5-phosphate 4-kinase (PI5P4K); Phosphatidylinositol 5-phosphate 4-kinase type-2 alpha (Homo sapiens), P48426; PI5P4Kalpha enzyme, ADP-Glo luminescence, 60 min; hits give low values; max response, %; actives 1.2% (n = 330,000); active = max response of -50% or lower; inconclusive = between -30% and -50%; inactive = -30% or higher; note: value at the top dose of about 77 µM; % is set by controls: 0 for no effect and ±100 for the full control effect
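Quantitative HTS of the MLSMR library against PI5P4Kalpha with substrate. ATP added last at 5 microM final; room temperature, 60 minutes. Remaining ATP depleted, ADP converted and read as luminescence.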
FEN1 inh-2 = qHTS Assay for the Inhibitors of FEN1: Confirmatory Assay for Cherry-picked Compounds. shares compounds with FEN1 inh-1. FEN1 flap cleavage, TAMRA/BHQ2 fluorogenic DNA substrate. Potency, µM, hits mostly inhibitors. actives 79% (n = 880); note: potency is the fitted concentration of half-maximal effect; nearly all actives have a fitted effect of over 60% in size
WRN helicase inh-2 = qHTS for Inhibitors of WRN Helicase: Confirmatory Assay for Cherry-picked Compounds | Potency, µM (top dose mostly 57.1 µM), without a hit: at the highest dose activity, negative = inhibition, most hits filed as inhibitors | WRN helicase DNA unwinding, fluorescence kinetic | shares compounds with WRN helicase inh-1 | actives 63% (n = 610); note: potency is the fitted concentration of half-maximal effect; nearly all actives have a fitted effect of over 65% in size
TO displacement = qHTS for Inhibitors of WRN Helicase: Thiazole Orange DNA Binding Counterscreen; shares compounds with WRN helicase inh-1; thiazole orange DNA binding displacement, fluorescence; Potency, µM (top dose mostly 57.1 µM), inactives show top-dose activity change, negative = inhibition, actives largely listed as inhibitors; actives 10% (n = 610);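 note: drop in dye fluorescence marks compound binding to DNA; potency is the fitted concentration of half-maximal effect; % is set by controls: 0 for no effect and ±100 for the full control effect; nearly all actives have a fitted effect of over 60% in size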
BLM counter = qHTS for Inhibitors of WRN Helicase: BLM Helicase Counterscreen for WRN Inhibitors; shares compounds with WRN helicase inh-1; Recombinant BLM helicase DNA unwinding, red fluorescence; Potency, µM (highest dose often 57.1 µM), without a hit: top-dose activity change, negative = inhibition, most hits filed as inhibitors; actives 60% (n = 610); note: potency is the fitted concentration of half-maximal effect; nearly all actives have a fitted effect of over 60% in size
ADP-Glo counter = qHTS for Inhibitors of PI5P4K: ADP-Glo counter assay. shares compounds with PI5P4K alpha inh. 1,100 tested, under 10 active. AID 743285, 2014. Potency, µM (titrated, usually from 76.9 µM), for inactives: at the highest dose activity change, negative = inhibition, actives largely listed as inhibitors. ADP-Glo detection counter-screen, luciferase luminescence, no enzyme
* hit, by the source's call; [ ] = another dose, or the depositor's remark. This is a sample that favours compounds with a hit; in the whole collection about 3.7% have one here. Unless noted, calls come from the whole dose curve; as a rule, active = well fitted curve in the direction sought with a large enough effect; inconclusive = small, poorly fitted or top-dose-only effect, or another doubt; inactive = no such curve, though single readings can be large; an effect the other way counts as inactive or inconclusive.

Results for CCc1ccc(N=C2NC(=O)/C(=C/c3cc(Br)c(OCC(=O)O)c(OC)c3)S2)cc1 ?
VDR inhibitor: inconclusive; FEN1 inh-1: 50µM*; PLK1 PBD inh: 30µM*; TCR act: 1%; WRN helicase inh-1: inconclusive; PI5P4K alpha inh: -97*; FEN1 inh-2: 76*; WRN helicase inh-2: 22µM*; TO displacement: -4%; BLM counter: 24µM*

How did CCCn1c(SCC(=O)N2c3ccccc3Sc3ccccc32)nc2c1c(=O)n(C)c(=O)n2C do in these assays?
VDR inhibitor: -8%; FEN1 inh-1: 9%; PLK1 PBD inh: -12%; TCR act: 6%; WRN helicase inh-1: 0%; PI5P4K alpha inh: -3; ADP-Glo counter: -9%

What do the screens show for `Cc1cc(=O)n(Cc2ccccc2)c2c(C)cccc12`?
VDR inhibitor: -8%; FEN1 inh-1: -8%; PLK1 PBD inh: -4%; TCR act: -2%; WRN helicase inh-1: 5%; PI5P4K alpha inh: 27

What do the screens show for `O=C(CN1C(=O)/C(=C/c2ccco2)SC1=S)Nc1ccc(C(=O)O)c(O)c1`?
VDR inhibitor: 9%; FEN1 inh-1: 3%; PLK1 PBD inh: 13µM*; TCR act: -1%; WRN helicase inh-1: 35µM*; PI5P4K alpha inh: -68*; FEN1 inh-2: 27*

What do the screens show for `Cc1cc(NC(=O)Cc2cccs2)no1`?
VDR inhibitor: 23%; FEN1 inh-1: 56µM*; PLK1 PBD inh: inconclusive; TCR act: -8%; WRN helicase inh-1: inconclusive; FEN1 inh-2: inconclusive; WRN helicase inh-2: 8.6µM*; TO displacement: 24µM*; BLM counter: 0.96µM*

How did COc1ccc(-c2nc3ccc(C4=C(C)CC(=O)NN4)cc3[nH]2)cc1 do in these assays?
VDR inhibitor: -8%

How did CS(=O)(=O)c1ccc2c(c1)sc1nc(=O)c(/C=C3/C=CC(=O)C(O)=C3)c(N)n12 do in these assays?
VDR inhibitor: 19%; FEN1 inh-1: 13µM*; PLK1 PBD inh: 68%; TCR act: -3%; WRN helicase inh-1: 28µM*; PI5P4K alpha inh: -80*; FEN1 inh-2: 38*; WRN helicase inh-2: 1.9µM*; TO displacement: 31%; BLM counter: 3µM*

What do the screens show for `COCCCNC(=O)c1ccc(-n2c(-c3ccccc3)cc3c2CCC(C)C3)cc1` (stereo unspecified)?
VDR inhibitor: 5%; FEN1 inh-1: -5%

Results for CC(OC(=O)/C(C#N)=C/c1ccc(N(C)C)cc1)C(=O)N(C)Cc1ccccc1 (stereo unspecified) ?
VDR inhibitor: 70%; FEN1 inh-1: inconclusive; PLK1 PBD inh: 3%; TCR act: -3%; WRN helicase inh-1: 45µM*; PI5P4K alpha inh: 1; FEN1 inh-2: 76*; WRN helicase inh-2: 24µM*; TO displacement: 74%; BLM counter: 22µM*

Results for CCn1nc(CC(=O)Nc2nnc(CC(=O)N3CCOCC3)s2)c2ccccc2c1=O ?
VDR inhibitor: 13%; FEN1 inh-1: 5%; PLK1 PBD inh: 0%; TCR act: 1%; WRN helicase inh-1: -14%[57.1 µM]; PI5P4K alpha inh: 2; ADP-Glo counter: 0%

Results for O=S(=O)(O)c1ccc(O)c2cc(Nc3ccccc3)ccc12 ?
VDR inhibitor: inconclusive; FEN1 inh-1: 7.9µM*; PLK1 PBD inh: 4.7µM*; TCR act: 5%; WRN helicase inh-1: 0.95µM*; PI5P4K alpha inh: -105*; FEN1 inh-2: 8.5*; WRN helicase inh-2: 0.43µM*; TO displacement: 9.6µM*; BLM counter: 0.061µM*

Results for O=C(Nc1ccc2oc(=O)ccc2c1)c1ccc(-c2cccc([N+](=O)[O-])c2)o1 ?
VDR inhibitor: -18%; FEN1 inh-1: inconclusive; PLK1 PBD inh: -4%; TCR act: -1%; WRN helicase inh-1: 10µM*; PI5P4K alpha inh: -12; WRN helicase inh-2: inconclusive; TO displacement: inconclusive; BLM counter: 1.5µM*

Results for CCCCCCNC(=O)c1cc(-c2ccco2)nc2ccccc12 ?
VDR inhibitor: inconclusive; FEN1 inh-1: -8%; PLK1 PBD inh: 27µM*; TCR act: 0%[46.1 µM]; WRN helicase inh-1: 40µM*; PI5P4K alpha inh: -86*; WRN helicase inh-2: inconclusive; TO displacement: -23%; BLM counter: 17µM*; ADP-Glo counter: -9%
